Test results taken from PubChem BioAssay (Tox21).
“And” between values parts separate entries of the source, which are not always exact repeats. Equal entries are not always repeated. Inconclusive results are not listed. Where a structure was tested more than once in an assay, its records may differ in their call. The source made the active and inactive calls. Unless noted, calls come from the whole dose curve; as a rule, active = well fitted curve in the direction sought with a large enough effect in the repeat runs; inconclusive = weak or mixed curves; inactive = no such curve, though single readings can be large; an effect the other way counts as inactive or inconclusive.

Experiments:
[1] = molecular target: Luciferin 4-monooxygenase (Photinus pyralis) (UniProt P08659); experiment: qHTS assay to identify small molecule inhibitors of firefly luciferase (AID 1224835); note: nearly all actives have a fitted effect of over 25% in size; note: potency is the fitted concentration of half-maximal effect
Outline: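 Inhibition of purified Photinus luciferase is measured by luminescence. Substrate levels (D-luciferin, ATP) sit at their KM values. Each compound is tested in a concentration series.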

[2] = qHTS assay to identify small molecule agonists of the constitutive androstane receptor (CAR) signaling pathway - cell viability counter screen (AID 1224836); note: nearly all actives have a fitted effect of over 45% in size; note: potency is the fitted concentration of half-maximal effect
Outline: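 HepG2-CYP2B6-hCAR, 2500 cells/well, 4 h pre-incubation; cpd 15 conc + PK11195 0.75 uM final; 23 h, 37 C/5% CO2; CellTiter-Fluor, fluorescence.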

[3] = molecular target: Nuclear receptor subfamily 1 group I member 3 (Homo sapiens) (UniProt Q14994); experiment: qHTS assay to identify small molecule antagonists of the constitutive androstane receptor (CAR) signaling pathway (AID 1224838);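 note: HepG2 cells stably expressing hCAR with CYP2B6 luciferase reporter stimulated by CITCO; nearly all actives have a fitted effect of over 40% in size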; note: potency is the fitted concentration of half-maximal effect
Outline: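 Reporter luminescence was quantified after 24 h exposure of hCAR/CYP2B6-2.2kb double-stable HepG2 cells to compounds at 15 concentrations in the presence of 50 nM CITCO final.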

[4] = molecular target: Nuclear receptor subfamily 1 group I member 3 (Homo sapiens) (UniProt Q14994); experiment: qHTS assay to identify small molecule agonists of the constitutive androstane receptor (CAR) signaling pathway (AID 1224839); note: nearly all actives have a fitted effect of over 15% in size; note: potency is the fitted concentration of half-maximal effect;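 for activation: HepG2 cells stably carrying human CAR and a CYP2B6 luciferase reporter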
Outline: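 HepG2-CYP2B6-hCAR cells, 2500/well, 4 h pre-incubation; compounds 15 conc.; PK11195 0.75 uM final; 24 h, 37 C/5% CO2; ONE-Glo luciferase read.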

[5] = molecular target: Thyrotropin receptor (Homo sapiens) (UniProt P16473); experiment: qHTS assay to identify small molecule agonists of the thyroid stimulating hormone receptor (TSHR) signaling pathway (AID 1224843; calls by dose curve; note: nearly all actives have a fitted effect of over 45% in size; note: potency is the fitted concentration of half-maximal effect)
Outline: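 HEK293 cells stably bearing the thyrotropin receptor were plated at 800 cells/well and challenged with compound (30 min, RT). Accumulated cAMP was quantified via cAMP-d2 competing for cryptate-tagged antibody.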

[6] = qHTS assay to identify small molecule agonists of the hypoxia (HIF-1) signaling pathway - cell viability counter screen (AID 1224844; calls by dose curve; note: nearly all actives have a fitted effect of over 50% in size; note: potency is the fitted concentration of half-maximal effect)
Outline: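 Multiplexed with the HRE beta-lactamase assay, this viability read used CellTiter-Glo luminescence (30 min, RT) on HRE-bla ME-180 cells treated 17 hrs with compounds in 0.5% dialyzed FBS medium.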

[7] = qHTS assay to identify small molecule agonists of the hypoxia (HIF-1) signaling pathway (AID 1224846; active = well fitted activation curve with a large enough effect in the signal ratio in the repeat runs, not every such curve was filed as active; the % refers to the signal ratio)
Outline: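 Hypoxia-pathway activation was scored as increased beta-lactamase from an HRE-controlled reporter in ME-180 cells; plated at 2,000 cells per well with 0.5% dialyzed FBS, they were exposed 17 hrs to compounds and then given CCF4-AM.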

[8] = qHTS RealTime-Glo MT Cell Viability Assay in HepG2 cells - 24 hour (AID 1224867); note: nearly all actives have a fitted effect of over 50% in size; note: potency is the fitted concentration of half-maximal effect
Outline: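 Cell number in HepG2 cultures estimated from NanoLuc luminescence generated by metabolic reduction of a prosubstrate by living cells. The homogeneous, nonlytic format allowed repeated reads at 0, 8, 16, 24, 32 and 40 h of compound exposure.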

[9] = qHTS RealTime-Glo MT Cell Viability Assay in HEK293 cells - 32 hour (AID 1224868); note: nearly all actives have a fitted effect of over 50% in size; note: potency is the fitted concentration of half-maximal effect
Outline: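 Homogeneous bioluminescent viability format in HEK293 cells (600 cells/well). Following 5 h at 37 C/5% CO2, 23 nL compound was pintooled; the signal was measured repeatedly during 40 h incubation.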

[10] = A CellTox Green Cytotoxicity Assay to monitor cytotoxicity in HEK293 cells - 0 hour (AID 1224869); note: nearly all actives have a fitted effect of over 50% in size
Outline: (§1)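 Seeding of HEK293 cells together with cytotoxicity dye preceded a 5 h incubation at 37 C/5% CO2. Test compounds in DMSO were then added and fluorescence monitored across 40 h.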

[11] = qHTS RealTime-Glo MT Cell Viability Assay in HepG2 cells - 40 hour (AID 1224870); note: nearly all actives have a fitted effect of over 50% in size; note: potency is the fitted concentration of half-maximal effect
Outline: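 Real-time viability: cells seeded at 600 per well together with NanoLuc and cell-permeant prosubstrate, compounds added after 5 h incubation. Luminescence tracked at 0, 8, 16, 24, 32 and 40 h of exposure.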

[12] = qHTS assay to identify small molecule antagonists of the constitutive androstane receptor (CAR) signaling pathway - cell viability counter screen (AID 1224837); note: nearly all actives have a fitted effect of over 45% in size; note: potency is the fitted concentration of half-maximal effect
Outline: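 Using CellTiter-Fluor, viability is scored in HepG2 cells stably carrying hCAR and a 2.2kb CYP2B6 reporter after 23 hr compound exposure across 15 concentrations, with CITCO present at 50 nM.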

[13] = qHTS assay to identify small molecule antagonists of the estrogen related receptor signaling pathway with the pleiotropic PPARgamma coactivator (PGC) from Tox21 10K library (AID 1224841; call rule not given here; note: potency is the fitted concentration of half-maximal effect)
Outline: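 Each well held 2,000 PGC/ERR cells, pre-incubated six hours (37 C, 5% CO2). Test substances in DMSO were added by pin tool and left for 18 h at 37 C before luciferase detection by One-Glo.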

[14] = qHTS assay to identify small molecule agonists of the estrogen related receptor signaling pathway with the pleiotropic PPARgamma coactivator (PGC) from Tox21 10K library (AID 1224842); note: nearly all actives have a fitted effect of over 15% in size; note: potency is the fitted concentration of half-maximal effect
Outline: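 Luminescence from One-Glo (30 min, room temperature) measured after PGC/ERR cells had 18 h at 37 C with pinned compound (23 nL in DMSO). Cells had been seeded at 2,000 per well and pre-incubated 6 h.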

[15] = qHTS assay to identify small molecule agonists of the estrogen related receptor (ERR) signaling pathway from Tox21 library (AID 1224849; calls by dose curve; note: nearly all actives have a fitted effect of over 15% in size); settings: ERR reporter cell line, ONE-Glo luciferase, 18 h
Outline: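 Six hours post-seeding at 37 C/5% CO2, ERR cells receive DMSO-solubilised compounds; after 18 h at 37 C, ONE-Glo reagent is applied and luminescence recorded.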

[16] = qHTS assay to identify small molecule antagonists of the estrogen related receptor signaling pathway with the pleiotropic PPARgamma coactivator (PGC) from Tox21 10K library - cell viability counter screen (AID 1224840; active = well fitted cell-killing curve with a large enough effect in the repeat runs, not every such curve was filed as active; note: nearly all actives have a fitted effect of over 40% in size; note: potency is the fitted concentration of half-maximal effect)
Outline: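 Here the PGC/ERR cells serve as a cytotoxicity control: they are exposed to compounds for 17.5 hours at 37 C, and live-cell signal is quantified using CellTiter-Fluor fluorescence.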

[17] = qHTS assay to identify small molecule agonists of H2AX (AID 1224845; active = well fitted activation curve with a large enough effect in the signal ratio in the repeat runs, not every such curve was filed as active; the % refers to the signal ratio)
Outline: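 Phospho-H2AX Ser139 measured by HTRF (ex 320 nm; em 665 and 620 nm) after 24 hr antibody incubation. Compounds, 15 concentrations, 0.76% DMSO, were applied to CHO-K1 cells for 3hr at 37C before lysis.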

[18] = qHTS assay to identify small molecule antagonists of the estrogen related receptor (ERR) signaling pathway from Tox21 library (AID 1224848); note: nearly all actives have a fitted effect of over 50% in size; note: potency is the fitted concentration of half-maximal effect
Outline: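 Reading was by luminescence 30 min after ONE-Glo addition. Before that, ERR cells at 2,000 per well had rested 6 h at 37 C/5% CO2 and then received pin-tooled compounds in DMSO for 18 h at 37 C.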

[19] = A CellTox Green Cytotoxicity Assay to monitor cytotoxicity in HEK293 cells - 40 hour (AID 1224871); note: nearly all actives have a fitted effect of over 45% in size; note: potency is the fitted concentration of half-maximal effect
Outline: as §1

[20] = qHTS assay to identify small molecule agonists of H2AX - cell viability counter screen (AID 1224847; calls by dose curve; note: nearly all actives have a fitted effect of over 30% in size; note: potency is the fitted concentration of half-maximal effect)
Outline: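 Cells plated first: CHO-K1, 1000 per well in 10% FBS medium, incubated overnight at 37C. Then 15-point compound titration added (final DMSO 0.76%) for 3 hr. Finally CellTiter-Glo added and luminescence read.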
% is set by controls: 0 for no effect and ±100 for the full control effect.

Thyrotropin receptor (Homo sapiens), sequence (P16473 whole entry, looked up): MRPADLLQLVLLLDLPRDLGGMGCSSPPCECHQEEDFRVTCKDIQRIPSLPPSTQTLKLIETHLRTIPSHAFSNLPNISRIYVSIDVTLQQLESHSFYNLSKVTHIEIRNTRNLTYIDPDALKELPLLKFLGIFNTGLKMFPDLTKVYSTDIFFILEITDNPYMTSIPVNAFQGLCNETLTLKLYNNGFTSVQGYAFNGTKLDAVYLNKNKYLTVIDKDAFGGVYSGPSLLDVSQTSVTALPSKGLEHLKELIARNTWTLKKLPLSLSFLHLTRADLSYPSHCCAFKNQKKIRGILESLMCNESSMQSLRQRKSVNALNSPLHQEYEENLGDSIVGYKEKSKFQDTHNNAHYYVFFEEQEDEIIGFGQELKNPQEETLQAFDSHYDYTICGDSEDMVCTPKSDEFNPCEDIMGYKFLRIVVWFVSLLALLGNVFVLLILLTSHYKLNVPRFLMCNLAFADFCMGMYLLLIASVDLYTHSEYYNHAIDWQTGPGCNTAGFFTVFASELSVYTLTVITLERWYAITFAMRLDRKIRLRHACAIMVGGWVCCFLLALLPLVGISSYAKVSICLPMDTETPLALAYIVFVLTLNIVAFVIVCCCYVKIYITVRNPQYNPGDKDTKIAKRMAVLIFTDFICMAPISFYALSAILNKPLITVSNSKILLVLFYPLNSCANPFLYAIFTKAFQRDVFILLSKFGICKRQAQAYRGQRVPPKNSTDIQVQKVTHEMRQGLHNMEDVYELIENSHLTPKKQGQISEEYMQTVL
Luciferin 4-monooxygenase (Photinus pyralis), sequence (P08659 whole entry, looked up): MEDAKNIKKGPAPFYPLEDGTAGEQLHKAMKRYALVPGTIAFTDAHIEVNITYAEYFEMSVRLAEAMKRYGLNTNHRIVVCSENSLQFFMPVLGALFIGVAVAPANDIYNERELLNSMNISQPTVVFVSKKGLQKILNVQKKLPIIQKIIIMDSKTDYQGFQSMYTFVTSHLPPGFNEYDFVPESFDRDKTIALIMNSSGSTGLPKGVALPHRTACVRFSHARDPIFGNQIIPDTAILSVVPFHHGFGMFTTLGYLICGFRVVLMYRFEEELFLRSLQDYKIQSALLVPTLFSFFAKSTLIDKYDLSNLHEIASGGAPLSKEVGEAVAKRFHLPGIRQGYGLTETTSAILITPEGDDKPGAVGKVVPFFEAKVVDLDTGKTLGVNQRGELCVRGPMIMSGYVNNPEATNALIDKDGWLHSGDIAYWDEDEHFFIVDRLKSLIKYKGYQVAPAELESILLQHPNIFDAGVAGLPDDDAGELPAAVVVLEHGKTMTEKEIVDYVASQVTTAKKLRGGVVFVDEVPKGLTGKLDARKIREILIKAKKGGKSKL
Nuclear receptor subfamily 1 group I member 3 (Homo sapiens), sequence (Q14994 whole entry, looked up): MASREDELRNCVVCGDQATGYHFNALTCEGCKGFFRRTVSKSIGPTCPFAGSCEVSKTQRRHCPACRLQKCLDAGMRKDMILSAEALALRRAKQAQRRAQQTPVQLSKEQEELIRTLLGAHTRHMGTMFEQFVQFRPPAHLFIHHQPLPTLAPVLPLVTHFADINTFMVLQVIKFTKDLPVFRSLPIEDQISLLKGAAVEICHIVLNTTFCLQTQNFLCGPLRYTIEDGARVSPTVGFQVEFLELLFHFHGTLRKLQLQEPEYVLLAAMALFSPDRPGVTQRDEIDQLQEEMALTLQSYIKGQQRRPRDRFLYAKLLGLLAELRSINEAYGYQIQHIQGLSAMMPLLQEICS

CNC(=O)c1ccccc1Sc1ccc2c(/C=C/c3ccccn3)n[nH]c2c1
inactive: Potency [2] | Potency [3] | Potency [5] | Potency [6] | Potency [7] | Potency [8] | Potency [10] | Potency [11]
active: Potency [1] 0.871 µM | Potency [4] 1.06 µM | Potency [9] 9.52 µM

CN(C)[C@@H](CCOc1cccc2ccccc12)c1ccccc1
inactive: Potency [1] | Potency [12] | Potency [3] | Potency [4] | Potency [13] | Potency [14] | Potency [7] | activity change, positive = activation ([15]; at 42.5 µM (top of the series)) -27.2%
active: Potency [5] 33.5 µM

Cc1c2ccccc2c(C)c2c1ccc1ccccc12
active: Potency [1] 19.8 µM and 31.7 µM | Potency [12] 54.5 µM | Potency [4] 5.39 µM and 9.69 µM | Potency [16] 53.9 µM and 27.3 µM | Potency [13] 34.4 µM | Potency [5] 27 µM and 24.3 µM | Potency [18] 30.3 µM and 61.1 µM | Potency [9] 43.2 µM and 24.5 µM | Potency [19] 43.6 µM
inactive: Potency [3] | Potency [6] | Potency [17] | activity change, positive = activation ([15]; at 92.4 µM (top of the series)) -83.3% and -76.1% | Potency [8] | Potency [11]
24.1 µM (active) and inactive: Potency [14]

CNc1ccc([N+](=O)[O-])cc1
active: Potency [1] 40 µM | Potency [12] 48.7 µM | Potency [16] 48.7 µM
inactive: Potency [3] | Potency [4] | Potency [13] | Potency [14] | Potency [5] | Potency [17] | Potency [7] | Potency [20] | Potency [18] | activity change, positive = activation ([15]; at 92.4 µM (top of the series)) 0.163% | Potency [8] | Potency [10] | Potency [11] | Potency [19]

Cl[Si](Cl)(c1ccccc1)c1ccccc1
inactive: Potency [1] | Potency [2] | Potency [12] | Potency [16] | Potency [5] | Potency [6] | Potency [17] | Potency [7] | Potency [20] | Potency [8] | Potency [10] | Potency [11]

O=C1c2ccccc2C(=O)N1SC1CCCCC1
inactive and 43.6 µM (active): Potency [11]
active: Potency [1] 25.2 µM and 17.8 µM | Potency [3] 68.5 µM | Potency [6] 54.9 µM | Potency [20] 89.7 µM and 89.8 µM | Potency [8] 38.9 µM | Potency [9] 24.5 µM and 38.9 µM | Potency [19] 12.3 µM and 21.9 µM
inactive: Potency [2] | Potency [4] | Potency [16] | Potency [5] | Potency [10]

CC(CCc1ccccc1)NCC(O)c1ccc(O)c(C(N)=O)c1 (stereo unspecified)
active: Potency [2] 30.6 µM
inactive: Potency [1] | Potency [3] | Potency [4] | Potency [16] | Potency [6] | Potency [17] | Potency [20] | Potency [8] | Potency [10] | Potency [11] | Potency [19]

[Cu+]
active: Potency [1] 35.6 µM | Potency [11] 34.7 µM
inactive: Potency [2] | Potency [12] | Potency [16] | Potency [5] | Potency [6] | Potency [17] | Potency [10]

C=Cc1ccccc1C=C
inactive: Potency [1] | Potency [2] | Potency [12] | Potency [16] | Potency [5] | Potency [6] | Potency [17] | Potency [7] | Potency [20] | Potency [8] | Potency [9] | Potency [11]

CCc1oc2ccccc2c1C(=O)c1cc(I)c(O)c(I)c1
inactive: Potency [1] | Potency [2] | Potency [12] | Potency [16] | Potency [5] | Potency [6] | Potency [17] | Potency [8] | Potency [9] | Potency [10] | Potency [11] | Potency [19]

O=C(O)[C@H](O)[C@@H](O)[C@H](O[C@@H]1O[C@H](CO)[C@H](O)[C@H](O)[C@H]1O)[C@H](O)CO
inactive: Potency [1] | Potency [2] | Potency [12] | Potency [16] | Potency [5] | Potency [6] | Potency [17] | Potency [8] | Potency [9] | Potency [10] | Potency [11] | Potency [19]

CC(CO)Oc1ccccc1 (stereo unspecified)
inactive: Potency [1] | Potency [2] | Potency [12] | Potency [16] | Potency [5] | Potency [6] | Potency [17] | Potency [7] | Potency [20] | Potency [8] | Potency [9] | Potency [11] | Potency [19]

O=S(=O)(O)c1ccc(N=Nc2c(O)ccc3ccccc23)cc1
active: Potency [1] 35.6 µM | Potency [12] 30.6 µM | Potency [16] 48.6 µM | Potency [6] 12.3 µM
inactive: Potency [3] | Potency [4] | Potency [7] | Potency [10] | Potency [19]

CCn1c2ccccc2c2cc([N+](=O)[O-])ccc21
inactive: Potency [1] | Potency [2] | Potency [12] | Potency [16] | Potency [6] | Potency [8] | Potency [10] | Potency [11] | Potency [19]

O=C1C(c2[nH]c3ccc(S(=O)(=O)O)cc3c2O)=Nc2ccc(S(=O)(=O)O)cc21
inactive: Potency [2] | Potency [12] | Potency [16] | Potency [6] | Potency [7] | Potency [20] | Potency [18] | activity change, positive = activation ([15]; at 92.4 µM (top of the series)) -7.96% | Potency [8] | Potency [9] | Potency [10] | Potency [11]
active: Potency [1] 31.7 µM

Cc1cc(C(C)(C)C)c(O)c(C)c1Cn1c(=O)n(Cc2c(C)cc(C(C)(C)C)c(O)c2C)c(=O)n(Cc2c(C)cc(C(C)(C)C)c(O)c2C)c1=O
inactive: Potency [1] | Potency [2] | Potency [12] | Potency [16] | Potency [5] | Potency [17] | Potency [20] | activity change, positive = activation ([15]; at 92.4 µM (top of the series)) -29.1% | Potency [10] | Potency [19]
active: Potency [9] 21.9 µM

CC(N=C(NC#N)Nc1ccncc1)C(C)(C)C (stereo unspecified)
inactive: Potency [1] | Potency [2] | Potency [12] | Potency [16] | Potency [5] | Potency [6] | Potency [17] | Potency [20] | Potency [18] | activity change, positive = activation ([15]; at 42.5 µM (top of the series)) -15.5% | Potency [8] | Potency [9] | Potency [10] | Potency [11] | Potency [19]

CCCCN(CCCC)CC(O)c1cc(Cl)cc2c1-c1ccc(Cl)cc1/C2=C/c1ccc(Cl)cc1 (stereo unspecified)
inactive: Potency [1] | Potency [2] | Potency [3] | Potency [13] | Potency [14] | Potency [5] | Potency [6] | Potency [7] | activity change, positive = activation ([15]; at 42.5 µM (top of the series)) -23.2% | Potency [9] | Potency [10] | Potency [19]

CCCCC/C=C\C/C=C\CCCCCCCC(=O)O
78.3 µM (active) and inactive: Potency [1]
inactive: Potency [2] | Potency [12] | Potency [16] | Potency [5] | Potency [17] | Potency [8] | Potency [10] | Potency [11]
